Experimental data taken from PubChem BioAssay (NCATS).
Records with an inconclusive call do not appear. Activity calls are given as the source filed them. The call rests on the fitted dose curve; in most records, active means well fitted cell-killing curve with a large enough effect; inconclusive means small, poorly fitted or top-dose-only effect, or effect the other way; inactive means flat fitted curve, though single readings scatter.

Columns and labels:
Assay in all cases: Primary qHTS to identify gynecologic anti-cancer compounds using libraries of approved drugs and bioactive compounds (AID 1345084); further: nearly all actives have a fitted effect of over 55% in size
CAOV3 = details: Gynecologic cancer cell panel viability, ATPlite luminescence, 48 h; series mostly up to 57.5 µM
Procedure, shortened: (§1)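 Luminescence from the ATPlite ATP-monitoring reagent indicates viable cell number; lower signal means cytotoxicity. Cells received compound 16 h after seeding and were exposed for 48 h across five concentrations.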

CASKI = details: Gynecologic cancer cell panel viability, ATPlite luminescence, 48 h; series mostly up to 57.5 µM
Procedure, shortened: as §1

Es-2 = details: Gynecologic cancer cell panel viability, ATPlite luminescence, 48 h; series mostly up to 57.5 µM
Procedure, shortened: as §1

HeLa = details: Gynecologic cancer cell panel viability, ATPlite luminescence, 48 h; series mostly up to 57.5 µM
Procedure, shortened: as §1

Hek293T = details: Gynecologic cancer cell panel viability, ATPlite luminescence, 48 h, control line for the selectivity index; series mostly up to 57.5 µM
Procedure, shortened: as §1

JEG-3 = details: Gynecologic cancer cell panel viability, ATPlite luminescence, 48 h; series mostly up to 57.5 µM
Procedure, shortened: as §1

OV90 = details: Gynecologic cancer cell panel viability, ATPlite luminescence, 48 h; series mostly up to 57.5 µM
Procedure, shortened: as §1

PA-1 = details: Gynecologic cancer cell panel viability, ATPlite luminescence, 48 h; series mostly up to 57.5 µM
Procedure, shortened: as §1

SKOV3 = details: Gynecologic cancer cell panel viability, ATPlite luminescence, 48 h; series mostly up to 57.5 µM
Procedure, shortened: as §1

Tov-21-G = details: Gynecologic cancer cell panel viability, ATPlite luminescence, 48 h; series mostly up to 57.5 µM
Procedure, shortened: as §1

Tov112D = details: Gynecologic cancer cell panel viability, ATPlite luminescence, 48 h; series mostly up to 57.5 µM
Procedure, shortened: as §1
On the % scale 0 is the no-effect control and ±100 the full control effect.

C=C1C(OC(C)=O)C(=O)C2C(C)(C)C(OC(C)=O)CCC2(C)C1CC(OC(C)=O)/C(C)=C/COC(C)=O (stereo not drawn)
inactive: Potency (CAOV3) | Potency (CASKI) | Potency (Es-2) | Potency (HeLa) | Potency (Hek293T) | Potency (JEG-3) | Potency (OV90) | Potency (PA-1) | Potency (SKOV3) | Potency (Tov-21-G) | Potency (Tov112D)

CCC(=O)N[C@@H]1Cc2ccccc2[C@H](c2ccccc2)C1
inactive: Potency (CAOV3) | Potency (CASKI) | Potency (Es-2) | Potency (HeLa) | Potency (Hek293T) | Potency (JEG-3) | Potency (OV90) | Potency (PA-1) | Potency (SKOV3) | Potency (Tov-21-G) | Potency (Tov112D)

C[C@H]1[C@H](C)CC[C@]2(C(=O)O[C@@H]3O[C@H](CO)[C@@H](O)[C@H](O)[C@H]3O)CC[C@]3(C(=O)O)C(=CCC4[C@@]5(C)CC[C@H](O[C@@H]6O[C@H](CO)[C@@H](O)[C@H](O)[C@H]6O)C(C)(C)C5CC[C@]43C)[C@H]12 (stereo partly drawn)
inactive: activity change, negative = cytotoxicity (CAOV3) 0.882% [at 11.6 µM] | activity change, negative = cytotoxicity (CASKI) 0.925% [at 11.6 µM] | activity change, negative = cytotoxicity (Es-2) -10.9% [at 11.6 µM] | activity change, negative = cytotoxicity (HeLa) 13.2% [at 11.6 µM] | activity change, negative = cytotoxicity (Hek293T) 3.39% [at 11.6 µM] | activity change, negative = cytotoxicity (JEG-3) 1.79% [at 11.6 µM] | activity change, negative = cytotoxicity (OV90) -4.18% [at 11.6 µM] | activity change, negative = cytotoxicity (PA-1) 5.91% [at 11.6 µM] | activity change, negative = cytotoxicity (SKOV3) 23.4% [at 11.6 µM] | activity change, negative = cytotoxicity (Tov-21-G) -3.54% [at 11.6 µM] | activity change, negative = cytotoxicity (Tov112D) 2.01% [at 11.6 µM]

COC1CC(=O)CCC(C)OC(=O)CC1O (stereo not drawn)
inactive: Potency (CAOV3) | Potency (CASKI) | Potency (Es-2) | Potency (HeLa) | Potency (Hek293T) | Potency (JEG-3) | Potency (OV90) | Potency (PA-1) | Potency (SKOV3) | Potency (Tov-21-G) | Potency (Tov112D)

COc1ccccc1-n1c(SCC(=O)Nc2nc3ccc(C)cc3s2)nc2c(c1=O)SCC2
inactive: Potency (CAOV3) | Potency (CASKI) | Potency (Es-2) | Potency (HeLa) | Potency (Hek293T) | Potency (JEG-3) | Potency (OV90) | Potency (PA-1) | Potency (SKOV3) | Potency (Tov-21-G) | Potency (Tov112D)

CC(=O)OC[C@]12[C@H](OC(C)=O)C(=O)[C@@H]3[C@@H](OC(C)=O)[C@@]14O[C@@]3(C)COC(=O)c1cccnc1[C@@H](C)[C@H](C)C(=O)O[C@@H]([C@H](OC(C)=O)[C@@H]2OC(C)=O)[C@]4(C)O
inactive: Potency (CAOV3) | Potency (CASKI) | Potency (Es-2) | Potency (HeLa) | Potency (Hek293T) | Potency (JEG-3) | Potency (OV90) | Potency (PA-1) | Potency (SKOV3) | Potency (Tov-21-G) | Potency (Tov112D)

CC1=CC(=O)CC(C)(CO[C@@H]2O[C@H](CO)[C@@H](O)[C@H](O)[C@H]2O)C1(O)/C=C/C(C)=C/C(=O)O (stereo partly drawn)
inactive: Potency (CAOV3) | Potency (CASKI) | Potency (Es-2) | Potency (HeLa) | Potency (Hek293T) | Potency (JEG-3) | Potency (OV90) | Potency (PA-1) | Potency (SKOV3) | Potency (Tov-21-G) | Potency (Tov112D)

CC(C)CC(=O)OC[C@H]1O[C@@](COC(=O)CC(C)C)(O[C@H]2O[C@H](CO)[C@@H](O)[C@H](O)[C@H]2OC(=O)CC(C)C)[C@@H](OC(=O)CC(C)C)[C@@H]1O
inactive: Potency (CAOV3) | Potency (CASKI) | Potency (Es-2) | Potency (HeLa) | Potency (Hek293T) | Potency (JEG-3) | Potency (OV90) | Potency (PA-1) | Potency (SKOV3) | Potency (Tov-21-G) | Potency (Tov112D)

O=C(c1ccccn1)c1cnn2c(-c3ccncc3)ccnc12
inactive: Potency (CAOV3) | Potency (CASKI) | Potency (Es-2) | Potency (HeLa) | Potency (Hek293T) | Potency (JEG-3) | Potency (OV90) | Potency (PA-1) | Potency (SKOV3) | Potency (Tov-21-G) | Potency (Tov112D)

C[C@H]1[C@H](C)CC[C@]2(C(=O)O)CC[C@]3(C)C(=CC[C@@H]4[C@@]5(C)C[C@@H](O)[C@H](O)[C@@](C)(CO)[C@@H]5CC[C@]43C)[C@H]12
inactive: Potency (CAOV3) | Potency (CASKI) | Potency (Es-2) | Potency (HeLa) | Potency (Hek293T) | Potency (JEG-3) | Potency (OV90) | Potency (PA-1) | Potency (SKOV3) | Potency (Tov-21-G) | Potency (Tov112D)

COc1cccc(-n2nc(C(=O)O)cc2-c2ccc(C3CCCCC3)c(Cl)c2)c1
inactive: Potency (CAOV3) | Potency (CASKI) | Potency (Es-2) | Potency (HeLa) | Potency (Hek293T) | Potency (JEG-3) | Potency (OV90) | Potency (PA-1) | Potency (SKOV3) | Potency (Tov-21-G) | Potency (Tov112D)

CN1C(=O)c2ccccc2-n2c(nc3ccccc3c2=O)/C1=C/c1ccccc1
inactive: Potency (CAOV3) | Potency (CASKI) | Potency (Es-2) | Potency (HeLa) | Potency (Hek293T) | Potency (JEG-3) | Potency (OV90) | Potency (PA-1) | Potency (SKOV3) | Potency (Tov-21-G) | Potency (Tov112D)

C/C(=C/CO)CC[C@@H]1[C@@]2(C)CCC[C@](C)(C(=O)O)C2CC[C@@]1(C)O (stereo partly drawn)
inactive: Potency (CAOV3) | Potency (CASKI) | Potency (Es-2) | Potency (HeLa) | Potency (Hek293T) | Potency (JEG-3) | Potency (OV90) | Potency (PA-1) | Potency (SKOV3) | Potency (Tov-21-G) | Potency (Tov112D)
